From PubChem BioAssay (Tox21)
Records with an inconclusive call do not appear. Active and inactive are the calls of the source. Unless noted, calls come from the whole dose curve; as a rule, active = well fitted curve in the direction sought with a large enough effect in the repeat runs; inconclusive = weak or mixed curves; inactive = flat fitted curve, though single readings scatter.

Key:
[1] = qHTS assay to test for compound auto fluorescence at 535 nm (green) in HEK293 cells (AID 720680)
[2] = qHTS assay to test for compound auto fluorescence at 460 nm (blue) in HEK293 cell free culture (AID 720681)
How it was run: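 Compounds were added to cell-free DMEM with 10% FBS and fluorescence read directly. The blue channel used 405 nm excitation and 460 nm emission, with triamterene as the reference fluorophore.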

[3] = qHTS assay to test for compound auto fluorescence at 535 nm (green) in HEK293 cell free culture (AID 720682)
How it was run: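 Measurement is a direct plate read of green fluorescence (485 nm in, 535 nm out) after compound addition to serum-supplemented DMEM lacking cells, with fluorescein used to express intensities.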

[4] = qHTS assay to test for compound auto fluorescence at 590 nm (red) in HEK293 cell free culture (AID 720683)
How it was run: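 Cell-free wells of DMEM with 10% FBS received compound, and intrinsic fluorescence was read at excitation/emission 540/590 nm. Values expressed as equivalence to Rose Bengal sodium.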

[5] = qHTS assay to test for compound auto fluorescence at 590 nm (red) in HepG2 cell free culture (AID 720684)
How it was run: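 Auto fluorescence equivalency versus Rose Bengal sodium, red channel Ex/Em 540/590 nm; compounds in cell-free MEM/10% FBS; DMSO vehicle control.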

[6] = qHTS assay to test for compound auto fluorescence at 460 nm (blue) in HepG2 cell free culture (AID 720685)
How it was run: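 Cell-free plates of MEM plus 10% FBS received 23 nL compound or DMSO vehicle; blue-channel (405/460 nm) intensity scored against triamterene as reference fluorophore.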

[7] = qHTS assay to test for compound auto fluorescence at 535 nm (green) in HepG2 cell free culture (AID 720686)
[8] = qHTS assay to test for compound auto fluorescence at 460 nm (blue) in HepG2 cells (AID 720687)
How it was run: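 HepG2 cells in MEM with 10% FBS, attached overnight at 37 C, were exposed to compound or DMSO for 1 hr at 37 C, 5% CO2. Blue fluorescence was read at 405/460 nm, with triamterene as reference fluorophore.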

[9] = biological target: Glucocorticoid receptor (Homo sapiens) (UniProt P04150); experiment: qHTS assay to identify small molecule agonists of the glucocorticoid receptor (GR) signaling pathway (AID 720691; active = well fitted activation curve with a large enough effect in the signal ratio in the repeat runs, not every such curve was filed as active; the % refers to the signal ratio)
Chain of Glucocorticoid receptor (Homo sapiens) (P04150 whole entry, looked up): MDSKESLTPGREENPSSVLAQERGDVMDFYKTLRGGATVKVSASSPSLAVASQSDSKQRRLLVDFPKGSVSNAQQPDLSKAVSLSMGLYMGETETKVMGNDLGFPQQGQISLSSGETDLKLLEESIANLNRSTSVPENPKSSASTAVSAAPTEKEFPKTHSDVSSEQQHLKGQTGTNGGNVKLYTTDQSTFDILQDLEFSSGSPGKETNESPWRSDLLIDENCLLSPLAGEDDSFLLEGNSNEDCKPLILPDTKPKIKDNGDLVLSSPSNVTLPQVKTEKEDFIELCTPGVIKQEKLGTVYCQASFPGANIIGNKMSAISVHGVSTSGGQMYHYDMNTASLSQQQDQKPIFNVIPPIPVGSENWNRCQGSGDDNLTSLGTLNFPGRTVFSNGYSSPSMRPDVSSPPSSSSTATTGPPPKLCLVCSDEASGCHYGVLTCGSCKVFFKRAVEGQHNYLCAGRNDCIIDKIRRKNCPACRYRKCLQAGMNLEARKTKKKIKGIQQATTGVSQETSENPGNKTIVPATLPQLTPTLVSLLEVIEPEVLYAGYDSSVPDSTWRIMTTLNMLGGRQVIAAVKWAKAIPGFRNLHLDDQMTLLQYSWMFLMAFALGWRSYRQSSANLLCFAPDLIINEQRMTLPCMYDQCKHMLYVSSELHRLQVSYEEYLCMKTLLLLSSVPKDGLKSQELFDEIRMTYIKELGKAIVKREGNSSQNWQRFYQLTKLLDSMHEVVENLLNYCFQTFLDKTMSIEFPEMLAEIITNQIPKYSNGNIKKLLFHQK
How it was run: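 Cells: GR-bla HeLa, endogenous GR with stably integrated GRE-beta-lactamase reporter. Treatment 18 h, 37 C, compounds delivered in DMSO. Detection via LiveBLAzer B/G FRET substrate, 2 h RT, fluorescence intensity.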

[10] = biological target: Glucocorticoid receptor (Homo sapiens) (UniProt P04150); experiment: qHTS assay to identify small molecule antagonists of the glucocorticoid receptor (GR) signaling pathway (AID 720692; active = well fitted inhibition curve with a large enough effect in the signal ratio in the repeat runs, not every such curve was filed as active; the % refers to the signal ratio)
How it was run: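 Quantitative HTS in antagonist format: HeLa cells expressing endogenous GR and a stably integrated GRE-bla reporter, stimulated with 5 nM dexamethasone (final) alongside test compounds for 18 h.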
% is set by controls: 0 for no effect and ±100 for the full control effect.

CCCN(C1CCN(C(=O)C2CCNCC2)CC1)[C@@H]1CCc2ccc(OC)cc2C1
inactive: outcome [1] | Potency [2] | outcome [3] | outcome [4] | outcome [5] | outcome [6] | outcome [7] | outcome [8] | Potency [9] | Potency [10]

Nc1cccc2c(=O)[nH][nH]c(=O)c12
inactive: outcome [1] | Potency [2] | outcome [3] | outcome [4] | outcome [5] | outcome [6] | outcome [7] | outcome [8] | Potency [9] | Potency [10]

CCc1ccc(C(=O)C(C)CN2CCCCC2)cc1 (stereo not given)
inactive: outcome [1] | Potency [2] | outcome [3] | outcome [4] | outcome [5] | outcome [6] | outcome [7] | outcome [8] | Potency [9] | Potency [10]

C/C=C1\[C@H]2C=C(C)C[C@]1(N)c1ccc(=O)[nH]c1C2
inactive: outcome [1] | Potency [2] | outcome [3] | outcome [4] | outcome [5] | outcome [6] | outcome [7] | outcome [8] | Potency [9] | Potency [10]

Clc1nc2ccccc2nc1Cl
inactive: outcome [1] | Potency [2] | outcome [3] | outcome [4] | outcome [5] | outcome [6] | outcome [7] | outcome [8] | Potency [9] | Potency [10]

CC(COc1ccccc1)NC(C)C(O)c1ccc(O)cc1 (stereo not given)
inactive: fluorescence, % of fluorescein [1] 0.0104% [at 18.6 µM] | fluorescence, % of fluorescent control [2] 0.128% [at 18.6 µM] | activity change [3] -0.0013% [at 18.6 µM] | fluorescence, % of fluorescent control [4] 0.208% [at 18.6 µM] | fluorescence, % of Rose Bengal [5] -0.0388% [at 18.6 µM] | fluorescence, % of fluorescent control [6] -0.0841% [at 18.6 µM] | fluorescence, % of fluorescein control [7] 0.0107% [at 18.6 µM] | fluorescence, % of fluorescent control [8] 0.0066% [at 18.6 µM] | Potency [9] | Potency [10]

CC(=O)S[C@H](C(=O)N[C@H]1Cc2ccccc2[C@H]2CCC[C@@H](C(=O)O)N2C1=O)C(C)C
inactive: outcome [1] | Potency [2] | outcome [3] | outcome [4] | outcome [5] | outcome [6] | outcome [7] | outcome [8] | Potency [9] | Potency [10]

CC(C)(C)c1ccc(CCC=O)cc1
inactive: outcome [1] | Potency [2] | outcome [3] | outcome [4] | outcome [5] | outcome [6] | outcome [7] | outcome [8] | Potency [9] | Potency [10]

COc1cc(CNC(=O)CCCC/C=C/C(C)C)ccc1O
inactive: outcome [1] | Potency [2] | outcome [3] | outcome [4] | outcome [5] | outcome [6] | outcome [7] | outcome [8] | Potency [9] | Potency [10]

COc1ccc(C(=O)Nc2ccccc2)cc1[N+](=O)[O-]
inactive: outcome [1] | Potency [2] | outcome [3] | outcome [4] | outcome [5] | outcome [6] | outcome [7] | outcome [8] | Potency [9] | Potency [10]

O=C(O)c1cc(C(=O)O)c(C(=O)O)cc1C(=O)O
inactive: outcome [1] | Potency [2] | outcome [3] | outcome [4] | outcome [5] | outcome [6] | outcome [7] | outcome [8] | Potency [9] | Potency [10]

CCC(CC)C(=O)O
inactive: outcome [1] | Potency [2] | outcome [3] | outcome [4] | outcome [5] | outcome [6] | outcome [7] | outcome [8] | Potency [9] | Potency [10]

C[C@@H](O)[C@H]1C(=O)N2C(C(=O)O)=C(S[C@@H]3CN[C@H](CNS(N)(=O)=O)C3)[C@H](C)[C@H]12
inactive: outcome [1] | Potency [2] | outcome [3] | outcome [4] | outcome [5] | outcome [6] | outcome [7] | outcome [8] | Potency [9] | Potency [10]

Cc1c(N=C=O)cccc1N=C=O
inactive: outcome [1] | Potency [2] | outcome [3] | outcome [4] | outcome [5] | outcome [6] | outcome [7] | outcome [8] | Potency [9] | Potency [10]

Cc1cccc(C)c1NC(=O)CN1CCCC1
inactive: outcome [1] | Potency [2] | outcome [3] | outcome [4] | outcome [5] | outcome [6] | outcome [7] | outcome [8] | Potency [9] | Potency [10]

C=CC(=O)OCCCCCCCCCC
inactive: outcome [1] | Potency [2] | outcome [3] | outcome [4] | outcome [5] | outcome [6] | outcome [7] | outcome [8] | Potency [9] | Potency [10]

CC(O)CN (stereo not given)
inactive: outcome [1] | Potency [2] | outcome [3] | outcome [4] | outcome [5] | outcome [6] | outcome [7] | outcome [8] | Potency [9] | Potency [10]

O=[N+]([O-])c1cccc(I)c1
inactive: outcome [1] | Potency [2] | outcome [3] | outcome [4] | outcome [5] | outcome [6] | outcome [7] | outcome [8] | Potency [9] | Potency [10]

O=C(OCCCCCOC(=O)c1ccccc1)c1ccccc1
inactive: outcome [1] | Potency [2] | outcome [3] | outcome [4] | outcome [5] | outcome [6] | outcome [7] | outcome [8] | Potency [9] | Potency [10]

O=c1[nH]nc(-c2ccc([N+](=O)[O-])o2)o1
inactive: outcome [1] | Potency [2] | outcome [3] | outcome [4] | outcome [5] | outcome [6] | outcome [7] | outcome [8] | Potency [9] | Potency [10]

COC(=O)C(C)(C)C
inactive: outcome [1] | Potency [2] | outcome [3] | outcome [4] | outcome [5] | outcome [6] | outcome [7] | outcome [8] | Potency [9] | Potency [10]

CC(C)(C(=O)O)c1ccc(C(O)CCCN2CCC(C(O)(c3ccccc3)c3ccccc3)CC2)cc1 (stereo not given)
inactive: outcome [1] | Potency [2] | outcome [3] | outcome [4] | outcome [5] | outcome [6] | outcome [7] | outcome [8] | Potency [9] | Potency [10]
